According to PubChem BioAssay (Tox21):
Inconclusive results are not listed. Where a call stands in place of a potency, no number is given. Activity calls are given as the source filed them. Unless noted, the call rests on the fitted dose curve; in most records, active means well fitted curve in the direction sought with a large enough effect in the repeat runs; inconclusive means weak or mixed curves; inactive means no such curve, though single readings can be large; an effect the other way counts as inactive or inconclusive.

Assays:
[1] = qHTS assay to identify small molecule agonists of the estrogen receptor alpha (ER-alpha) signaling pathway in the presence of an antagonist - cell viability counter screen (AID 1259386);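 further: series mostly up to about 92 µM; cells exposed to compounds for 22 h at 37 °C before the viability read; nearly all actives have a fitted effect of over 30% in size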
In short: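 Using estrogen-depleted VM7Luc4E2 cells, the 15-concentration compound series was applied together with 10.0nM ICI-182,780 and incubated 22hr at 37C/5% CO2. Cell viability was then scored by CellTiter-Fluor.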

[2] = target: Progesterone receptor (Homo sapiens) (UniProt P06401); test: qHTS assay to identify small molecule agonists of the progesterone receptor (PR) signaling pathway (AID 1346784; calls by dose curve; further: nearly all actives have a fitted effect of over 30% in size)
Chain of Progesterone receptor (Homo sapiens) (P06401 whole entry, looked up): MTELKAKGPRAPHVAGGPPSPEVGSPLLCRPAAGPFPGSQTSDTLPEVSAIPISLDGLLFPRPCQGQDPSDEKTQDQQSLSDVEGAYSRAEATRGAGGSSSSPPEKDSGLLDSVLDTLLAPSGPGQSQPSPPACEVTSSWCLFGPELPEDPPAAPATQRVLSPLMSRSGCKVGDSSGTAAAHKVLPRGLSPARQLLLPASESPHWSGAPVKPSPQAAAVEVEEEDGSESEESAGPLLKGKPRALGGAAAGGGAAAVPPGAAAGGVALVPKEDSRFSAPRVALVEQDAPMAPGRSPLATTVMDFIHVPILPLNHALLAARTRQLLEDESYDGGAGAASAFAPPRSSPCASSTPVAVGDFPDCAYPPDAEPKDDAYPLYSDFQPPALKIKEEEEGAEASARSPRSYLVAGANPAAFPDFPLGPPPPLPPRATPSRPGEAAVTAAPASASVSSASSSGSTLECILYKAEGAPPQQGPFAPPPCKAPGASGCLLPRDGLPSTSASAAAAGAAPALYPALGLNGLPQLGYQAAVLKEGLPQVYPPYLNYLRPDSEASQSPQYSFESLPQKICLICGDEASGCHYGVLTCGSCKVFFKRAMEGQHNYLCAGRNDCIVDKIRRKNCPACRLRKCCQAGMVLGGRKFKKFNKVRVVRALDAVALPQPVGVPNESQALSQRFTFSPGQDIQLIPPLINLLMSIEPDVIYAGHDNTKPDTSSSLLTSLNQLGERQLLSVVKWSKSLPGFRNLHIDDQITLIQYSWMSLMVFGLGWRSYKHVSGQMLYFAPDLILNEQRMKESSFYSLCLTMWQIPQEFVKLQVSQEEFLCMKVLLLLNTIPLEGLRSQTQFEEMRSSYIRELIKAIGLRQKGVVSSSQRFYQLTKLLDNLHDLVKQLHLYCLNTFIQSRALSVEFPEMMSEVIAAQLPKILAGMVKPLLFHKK
In short: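 PR-UAS-bla HEK 293T cells (beta-lactamase reporter under UAS) in 2% charcoal-stripped FBS, dosed with 23 nL compound after 6 hr, incubated 16hr at 37C. LiveBLAzer B/G FRET substrate added, fluorescence read after 2 hours.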

[3] = target: Progesterone receptor (Homo sapiens) (UniProt P06401); test: qHTS assay to identify small molecule antagonists of the progesterone receptor (PR) signaling pathway (AID 1346795; active means well fitted inhibition curve with a large enough effect in the signal ratio in the repeat runs, not every such curve was filed as active; the % refers to the signal ratio)
In short: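 PR-UAS-bla HEK293T cells with beta-lactamase reporter under UAS control, in 2% charcoal-stripped FBS, treated with compounds plus 1 nM promegestone (R5020, final) for 16 hr at 37C. Read-out: FRET beta-lactamase substrate fluorescence after 2 hr at room temperature.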

[4] = qHTS assay to identify small molecule antagonists of the TGF-beta/Smad signaling pathway - cell viability counter screen (AID 1346824); further: nearly all actives have a fitted effect of over 50% in size
In short: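 Cytotoxicity counter-screen run in the same wells as the beta-lactamase Smad reporter read: CellTiter-Glo luminescence after 30 min at room temperature. HEK 293T SBE-bla cells had 5 hr compound exposure at 37 C with TGF-beta1 (0.25 ng/mL stock).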

[5] = qHTS assay to identify small molecule agonists of the TGF-beta/Smad signaling pathway - cell viability counter screen (AID 1346829); further: top concentration of the series differs between compounds; nearly all actives have a fitted effect of over 45% in size
In short: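 Compound-treated SBE-bla HEK 293T cells (5 hr, 37 C) were assessed for viability with CellTiter-Glo in parallel with the reporter read.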

[6] = Human pregnane X receptor (PXR) small molecule agonists, qHTS cell viability counter screen (AID 1346977); further: nearly all actives have a fitted effect of over 50% in size; further: potency means the concentration at half of the fitted maximal effect
In short: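 PXR-Luc HepG2 cells (2,000/well, 5% charcoal-stripped FBS) preincubated 5 hr, then exposed to compounds 24 hr at 37 C. Viability read in the same wells by CellTiter-Fluor fluorescence, reagent added at 23 hr, 1 hr incubation.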

[7] = Caspase-3/7 induction in HepG2 cells by small molecules, qHTS assay (AID 1346978); further: nearly all actives have a fitted effect of over 15% in size
In short: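 Caspase-3/7 induction was measured by Caspase-Glo 3/7 luminescence (30 min, room temperature) after a 17 hr compound exposure of wild-type HepG2 cells seeded at 2,000 per well and pre-incubated 5 hr.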

[8] = Caspase-3/7 induction in CHO-K1 cells by small molecules, qHTS cell viability counter screen (AID 1346979); further: nearly all actives have a fitted effect of over 35% in size
In short: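 Wild-type CHO-K1 cells (1,500/well) treated with compound after 5 h plating; after 16 h at 37C, viability read as CellTiter-Fluor fluorescence following 1 h reagent incubation, in the same wells as the caspase read.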

[9] = Caspase-3/7 induction in CHO-K1 cells by small molecules, qHTS assay (AID 1346980); further: nearly all actives have a fitted effect of over 15% in size
In short: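 Luminescent Caspase-Glo 3/7 read (30min, room temperature) quantified apoptosis induction. Cells were wild-type CHO-K1, treated with compound for 17hr at 37 C and 5% CO2.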

[10] = Caspase-3/7 induction in HepG2 cells by small molecules, qHTS cell viability counter screen (AID 1346981); further: series mostly up to about 92 µM; nearly all actives have a fitted effect of over 30% in size
In short: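 After a 5-hr attachment period at 37 C and 5% CO2, wild-type HepG2 cells received compounds in DMSO. Sixteen hours later CellTiter-Fluor was dispensed and the fluorescent signal quantified after a further hour.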

[11] = target: Nuclear receptor subfamily 1 group I member 2 (Homo sapiens) (UniProt O75469); test: Human pregnane X receptor (PXR) small molecule agonists, qHTS assay (AID 1346982); further: nearly all actives have a fitted effect of over 35% in size
Chain of Nuclear receptor subfamily 1 group I member 2 (Homo sapiens) (O75469 whole entry, looked up): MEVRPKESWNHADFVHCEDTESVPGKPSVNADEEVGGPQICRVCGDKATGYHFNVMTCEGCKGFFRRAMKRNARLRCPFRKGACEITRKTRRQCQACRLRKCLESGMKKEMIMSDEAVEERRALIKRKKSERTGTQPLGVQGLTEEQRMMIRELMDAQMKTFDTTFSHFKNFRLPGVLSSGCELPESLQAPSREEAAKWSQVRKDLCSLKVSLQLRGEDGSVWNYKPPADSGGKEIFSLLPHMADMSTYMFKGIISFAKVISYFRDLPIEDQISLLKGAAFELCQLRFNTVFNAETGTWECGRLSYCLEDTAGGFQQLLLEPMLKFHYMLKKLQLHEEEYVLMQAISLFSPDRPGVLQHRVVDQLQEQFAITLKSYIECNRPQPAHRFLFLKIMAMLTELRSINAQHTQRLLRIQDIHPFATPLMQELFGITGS
In short: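 Tox21 qHTS; PXR-Luc HepG2; compounds pinned from DMSO; 24 hr, 37 C; ONE-Glo luciferase detection, 30 min room temperature.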

[12] = target: Cytochrome P450 2D6 (Homo sapiens) (UniProt P10635); test: Cytochrome P450 Family 2 Subfamily D Member 6 (CYP2D6) small molecule antagonists: luciferase reporter qHTS assay (AID 1671196); further: series mostly up to about 120 µM; nearly all actives have a fitted effect of over 50% in size
Chain of Cytochrome P450 2D6 (Homo sapiens) (P10635 whole entry, looked up): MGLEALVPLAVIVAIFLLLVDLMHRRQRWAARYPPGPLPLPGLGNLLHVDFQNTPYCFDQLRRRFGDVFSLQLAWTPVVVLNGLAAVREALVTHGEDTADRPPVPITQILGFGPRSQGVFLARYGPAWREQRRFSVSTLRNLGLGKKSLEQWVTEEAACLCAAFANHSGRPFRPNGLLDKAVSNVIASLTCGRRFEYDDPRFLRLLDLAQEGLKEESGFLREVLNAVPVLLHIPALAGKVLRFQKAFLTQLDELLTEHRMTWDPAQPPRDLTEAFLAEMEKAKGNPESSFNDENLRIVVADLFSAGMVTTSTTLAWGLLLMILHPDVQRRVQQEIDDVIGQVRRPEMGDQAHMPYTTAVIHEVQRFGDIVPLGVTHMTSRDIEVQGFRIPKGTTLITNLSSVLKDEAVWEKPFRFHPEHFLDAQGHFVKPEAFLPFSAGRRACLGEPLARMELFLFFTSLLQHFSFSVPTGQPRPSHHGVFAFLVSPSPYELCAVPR
In short: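 Room-temperature luminescent CYP2D6 activity assay: compound preincubated 10 min with enzyme–substrate mix, NADPH-initiated reaction 1 h, detection reagent 20 min before reading.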

[13] = qHTS assay to identify small molecule antagonists of the progesterone receptor (PR) signaling pathway - cell viability counter screen (AID 1346798); further: series mostly up to about 92 µM; nearly all actives have a fitted effect of over 50% in size
In short: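 PR-UAS-bla HEK293T cells, 3,000/well in 2% charcoal-stripped FBS medium, dosed with compounds plus R5020 agonist and incubated 16 h at 37C. Viability then measured in the same wells by CellTiter-Glo luminescence after 30 min at RT.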

[14] = qHTS assay to identify small molecule agonists of the TGF-beta/Smad signaling pathway (AID 1346859; active means well fitted activation curve with a large enough effect in the signal ratio in the repeat runs, not every such curve was filed as active; the % refers to the signal ratio; further: series mostly up to about 77 µM)
In short: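 SBE-bla HEK293T cells plated overnight, then compound exposure for 5 h at 37 C. Beta-lactamase reporter read with LiveBLAzer B/G FRET substrate after 2 h at room temperature, fluorescence at 405 nm excitation, 460/530 nm emission.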

[15] = target: Thyrotropin-releasing hormone receptor (Homo sapiens) (UniProt P34981); test: qHTS assay to identify small molecule agonists of the thyrotropin-releasing hormone receptor (TRHR) signaling pathway (AID 1346891; calls by dose curve; further: series mostly up to about 58 µM)
Chain of Thyrotropin-releasing hormone receptor (Homo sapiens) (P34981 whole entry, looked up): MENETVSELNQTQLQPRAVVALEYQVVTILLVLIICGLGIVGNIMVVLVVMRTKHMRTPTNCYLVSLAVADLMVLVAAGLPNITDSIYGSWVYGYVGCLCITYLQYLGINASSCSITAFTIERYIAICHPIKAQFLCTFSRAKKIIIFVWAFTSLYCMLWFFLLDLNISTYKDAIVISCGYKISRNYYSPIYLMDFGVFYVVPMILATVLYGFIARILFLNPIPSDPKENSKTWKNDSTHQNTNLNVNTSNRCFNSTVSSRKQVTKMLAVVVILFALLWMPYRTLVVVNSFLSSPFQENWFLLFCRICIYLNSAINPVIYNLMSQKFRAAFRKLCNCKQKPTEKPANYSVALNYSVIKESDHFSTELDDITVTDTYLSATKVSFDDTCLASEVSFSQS
In short: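 HEK293 cells expressing TRHR plated 18 h at 37 C/5% CO2, calcium dye-loaded 2 h at 37 C, then compound added (agonist mode); kinetic calcium fluorescence read 3 min at 1 s intervals; 15 concentrations in triplicate.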

[16] = target: Thyrotropin-releasing hormone receptor (Homo sapiens) (UniProt P34981); test: qHTS assay to identify small molecule antagonists of the thyrotropin-releasing hormone receptor (TRHR) signaling pathway (AID 1346877; active means well fitted inhibition curve with a large enough effect in the repeat runs, not every such curve was filed as active; further: series mostly up to about 51 µM)
In short: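 Calcium signal in dye-loaded TRHR/HEK293 cells; compounds added 5 min before TRH (1 nM final); fluorescence monitored 3 min at 1 s steps.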

[17] = qHTS assay to identify small molecule agonists of the progesterone receptor (PR) signaling pathway - cell viability counter screen (AID 1346799; calls by dose curve; further: nearly all actives have a fitted effect of over 45% in size)
In short: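 Counter screen in the PR-UAS-bla HEK293T wells (2% charcoal-stripped FBS, 16 h compound exposure at 37 C) after the bla read. CellTiter-Glo added, 30 min at room temperature, luminescence read as cell viability.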

| Compound | Potency [1] | Potency [2] | Potency [3] | Potency [4] | Potency [5] | Potency [6] | Potency [7] | Potency [8] | Potency [9] | Potency [10] | Potency [11] | Potency [12] | Potency [13] | Potency [14] | outcome [15] | Potency [16] | Potency [17] |
| --- | --- | --- | --- | --- | --- | --- | --- | --- | --- | --- | --- | --- | --- | --- | --- | --- | --- |
| O=C1OC(=O)c2c(Cl)c(Cl)c(Cl)c(Cl)c21 | inactive | inactive | inactive | inactive | inactive | inactive | inactive | inactive | inactive | inactive | inactive | inactive |  |  |  |  |  |
| CCCCCCCCC(=O)O | inactive | inactive |  | inactive | inactive | inactive | inactive |  | inactive | inactive | inactive |  | inactive | inactive | inactive |  |  |
| CCCCC(=O)O | inactive | inactive | inactive | inactive | inactive | inactive | inactive | inactive | inactive | inactive | inactive | inactive |  | inactive |  | inactive |  |
| CC(C)c1ccc(C(C)C)cc1 | inactive | inactive | inactive | inactive | inactive | inactive | inactive | inactive | inactive | inactive | inactive |  |  |  |  | inactive |  |
| O=C(NCC1CCCCN1)c1cc(OCC(F)(F)F)ccc1OCC(F)(F)F (stereo not drawn) | inactive | inactive | inactive | inactive | inactive | 60 µM (active) | inactive | inactive | inactive | inactive |  |  |  | inactive | inactive |  | inactive |
